Test in all cases: qHTS profiling for inhibitors of Plasmodium falciparum proliferation (AID 504749); note: nearly all actives have a fitted effect of over 60% in size
Common to all, as to details: P. falciparum in erythrocytes, SYBR Green DNA, 72 h; series mostly up to 28.7 µM
(In general: qHTS replaces the single test concentration by a dilution series.)

For one assay, the system named is CP291. The method in brief: (§1)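 Three-day growth assay of blood-stage parasites in erythrocytes (0.3% parasitemia, 2.5% hematocrit) at 37 C, 5% CO2, quantified by SYBR Green DNA staining after overnight detergent lysis.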
Another assay concerns CP297. The essentials: as §1
The subject of a further assay is CP305. The essentials:
as §1

The subject of a further assay is CP315. The essentials:
as §1

The next assay relates to CP329. The method in brief: as §1
The subject of a further assay is CP335. The method in brief: as §1
The next assay has as its system DFO2036. The essentials:
as §1

Another assay has as its system DIV14. The essentials: as §1
The test system of another assay is DIV17. The essentials:
as §1

The next assay deals with DIV30. The method in brief: as §1
For a further assay, the system named is Dd2. The method in brief:
as §1

The subject of a further assay is ECU. The essentials:
as §1

A further assay deals with GB4. The method in brief: as §1
A further assay has as its system HB3. The method in brief:
as §1

The test system of the next assay is ICS. The essentials:
as §1

A further assay relates to JCK. The method in brief:
as §1

Another assay deals with N140. The essentials:
as §1

The subject of another assay is P93_24. The essentials:
as §1

The test system of a further assay is CP325. The essentials: as §1
The test system of the next assay is FAB9. The essentials: as §1

Inconclusive results are not listed. The source made the active and inactive calls. Calls come from the whole dose curve; as a rule, active = well fitted inhibition curve with a large enough effect; inconclusive = small, poorly fitted or top-dose-only effect; inactive = flat fitted curve, though single readings scatter.
Potency is the fitted concentration of half-maximal effect.

Regarding `COc1cccc(CCc2ccccc2OCC(CN(C)C)OC(=O)CCC(=O)O)c1` (configuration not stated), the Potency with CP291 is 12 µM (active); in the assay on CP297, 3.38 µM (active); in the assay with CP305 it was 7.57 µM (active); in the assay with CP315 it was 15.1 µM (active); in the assay with CP329, 12 µM (active); in the assay with CP335, 3.79 µM (active). For the same compound, the Potency in the assay with DFO2036 is 11.2 µM (active); in the assay on DIV14 it was 2.13 µM (active); with DIV17 it was 2.39 µM (active); with DIV30, 6.75 µM (active); in the assay with Dd2, 1.41 µM (active); in the assay on ECU, 4.47 µM (active). For the same compound, the Potency is 2.13 µM (active) in the assay on GB4; 12.6 µM (active) with HB3; 1.12 µM (active) in the assay with ICS; 10 µM (active) in the assay on JCK; 2.82 µM (active) with N140; 4.47 µM (active) in the assay on P93_24.
For the compound `CN1CCC(=C2c3ccccc3Sc3ccccc32)CC1`, the Potency with CP291 was 9.53 µM (active); in the assay on CP297, 8.49 µM (active); in the assay on CP335, 12 µM (active); with DFO2036, 10 µM (active); in the assay with DIV14, 7.57 µM (active); with DIV17, 12 µM (active). The Potency in the assay on DIV30 is 9.53 µM (active); in the assay on Dd2, 4.47 µM (active); in the assay with ECU, 7.08 µM (active); in the assay with GB4, 3.38 µM (active); in the assay with ICS, 5.62 µM (active); with N140, 10 µM (active). Also, in the assay on P93_24, the Potency was 10 µM (active). Moreover, the Potency entry in the assay on JCK is “inactive”.
As for `CC(Cc1cccc(C(F)(F)F)c1)NCCOC(=O)c1ccccc1` (configuration not stated), the Potency result in the assay with CP291, in the assay on CP305, with CP315, in the assay with CP325, in the assay with CP329 and in the assay on CP335 was “inactive” throughout. Moreover, the Potency result in the assay on DFO2036, in the assay with DIV30, with ECU, in the assay with FAB9, in the assay on HB3 and in the assay on ICS was “inactive” each time. In addition, the Potency result in the assay with JCK, with N140 and with P93_24 was “inactive” throughout.
Regarding `O=C1[C@H]2CCCC[C@H]2C(=O)N1CCCCN1CCN(c2nsc3ccccc23)CC1`, the Potency result in the assay with CP291, with CP305, in the assay with CP315, with CP325, in the assay with CP329 and in the assay on CP335 was “inactive” in each case. The Potency result in the assay with DFO2036, with DIV30, in the assay on Dd2, in the assay with ECU, with FAB9 and in the assay on JCK was “inactive” in each case. The Potency entry in the assay on N140 was “inactive”.
As for `Oc1c(Cl)cc(Cl)cc1Sc1cc(Cl)cc(Cl)c1O`, the Potency entry with CP291, in the assay with CP305, with CP315, in the assay with CP325, in the assay on CP329 and with CP335 was “inactive” each time. Moreover, the Potency entry in the assay on DFO2036, in the assay on DIV14, with DIV17, in the assay with DIV30, in the assay with Dd2 and in the assay on ECU was “inactive” each time. In addition, the Potency entry in the assay with FAB9, in the assay with GB4, in the assay with HB3, in the assay with ICS, in the assay with JCK and in the assay with N140 was “inactive” throughout. In addition, in the assay with P93_24, the Potency result was “inactive”.
`COc1cc(-c2ccc(=O)[nH]n2)ccc1OC(F)F`: the Potency result in the assay with CP291, in the assay on CP305, in the assay on CP325, in the assay on DIV14, in the assay with Dd2 and in the assay on ECU was “inactive” throughout. Moreover, the Potency entry in the assay with GB4, with HB3 and in the assay with ICS was “inactive” each time. The Potency was 0.501 µM (active) in the assay on DFO2036, 0.224 µM (active) with N140 and 0.0112 µM (active) in the assay with P93_24.
For the compound `Cc1cccc(C)c1NC(=O)CN1CCN(CCCC(c2ccc(F)cc2)c2ccc(F)cc2)CC1`, the Potency entry in the assay on CP291, with CP305, in the assay with CP315, in the assay on CP325, with CP329 and in the assay with DFO2036 was “inactive” in each case. Besides, the Potency entry with FAB9 and in the assay on JCK was “inactive” throughout. The Potency in the assay with ICS was 3.55 µM (active); in the assay on N140, 3.16 µM (active); in the assay with P93_24 it was 3.98 µM (active).
As to `CCCCN1CCCC1C(=O)Nc1c(C)cc(C)cc1C` (configuration not stated), the Potency entry in the assay with CP291, with CP305, in the assay with CP315, in the assay on CP325, in the assay on CP329 and in the assay on DFO2036 was “inactive” each time. The Potency entry with DIV14, in the assay on DIV17, with DIV30, with ECU, with FAB9 and with GB4 was “inactive” in each case. Further, the Potency entry in the assay with HB3, in the assay with JCK, in the assay on N140 and in the assay with P93_24 was “inactive” in each case.
Consider `CN(C)CCCOc1nn(Cc2ccccc2)c2ccccc12`, for which the Potency result with CP297, in the assay with CP305, with CP315, in the assay with CP325, in the assay with CP329 and with DFO2036 was “inactive” in each case. Further, the Potency entry in the assay on DIV30, in the assay on ECU, in the assay with FAB9, with HB3, in the assay with ICS and in the assay on N140 was “inactive” each time.
Take `CN(C)C(=S)SC(=S)N(C)C`: the Potency in the assay on CP305 was 15.1 µM (active); in the assay with CP325 it was 15.1 µM (active); with CP335, 8.49 µM (active); with DFO2036 it was 10 µM (active); in the assay on DIV14, 13.5 µM (active); with DIV30, 12 µM (active). Further, the Potency was 7.08 µM (active) in the assay on Dd2; 1.12 µM (active) in the assay with ECU; 13.5 µM (active) with GB4; 5.01 µM (active) with HB3; 5.01 µM (active) with ICS; 11.2 µM (active) in the assay with N140. The Potency in the assay with P93_24 is 8.91 µM (active).
On to `O=C(CCCN1CCC(O)(c2ccc(Br)cc2)CC1)c1ccc(F)cc1`, for which the Potency result with CP297, in the assay on DFO2036, in the assay with ECU and in the assay on FAB9 was “inactive” each time. Moreover, the Potency is 5.73 µM (active) in the assay on DIV14; 6.42 µM (active) in the assay with DIV17; 3.55 µM (active) in the assay on Dd2; 5.73 µM (active) in the assay on GB4; 3.55 µM (active) with ICS.

The record behind these values is PubChem BioAssay (NCATS).
